SMILES strings stand for the structures. The whole screen tested about 320,000 compounds, of which about 2,100 (0.66%) were called active. Inconclusive results (about 53%) are left out. The sample holds actives, similar compounds and a random draw of the others, so the mix is not that of the screen. Calls follow the shape of the dose curve; as a rule, active = well fitted inhibition curve with a large enough effect in the signal ratio, with a control signal flat (not every such curve was filed as active); inconclusive = small, poorly fitted or top-dose-only effect, or effect the other way, or a change in a side signal; inactive = flat fitted curve, though single readings scatter; the % refers to the signal ratio.
Potency is read from the fitted curve at half-maximal effect.

The nature of this assay: qHTS Assay for Lipid Storage Modulators in Drosophila S3 Cells.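 As to cell number change: cells counted by Cell Tracker Red CMTPX staining in the red channel.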 Particulars: BODIPY lipid droplet fluorescence, 18-24 h, cells fed with added oleic acid; cell number change: measured here: cell count max response; series mostly up to 46.1 µM. The gist of the method:
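Drosophila S3 cells got compounds at several concentrations plus oleic acid (400 uM solution). Laser-scanning cytometry with 488 nm excitation read lipid droplets at 500-530 nm and cells at 575-640 nm. Percent activity was relative to 20 uM Triacsin C.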
(In general: Quantitative high-throughput screening tests each substance at several concentrations.)
Take `O=C(Nc1cc(=O)[nH]c2ncnn12)c1ccccc1`: the Potency result is “inactive” and the cell number change came to -8.14%.

Take `O=C(CCC1CCCC1)Nc1ccccc1-c1ccccc1`: the Potency entry is “inactive” and the cell number change amounted to -0.161%.

Take `CCOC(=O)COc1ccc2c(c1)c(C(C)=O)c(C)n2-c1ccc(OC)cc1`: the Potency result is “inactive”.

Regarding `COC(=O)c1c(NC(=O)c2ccc(N(C)S(=O)(=O)c3ccc(C)cc3)cc2)sc2c1CCCC2`, the Potency result is “inactive” and the cell number change stood at -4.01%.

In the case of `COc1ccc(C(C(=O)NC2CCCC2)N(Cc2cccnc2)C(=O)Cc2cccs2)c(OC)c1` (centres undefined), the Potency was 7.31 µM (active) and the cell number change was found to be -10.9%.

For the compound `CCN(CC)CCCNC(=S)N(Cc1cccnc1)Cc1cc2cc(C)ccc2[nH]c1=O`, the Potency entry was “inactive” and the cell number change came out at 5.5%.

On to `CCOC(=O)N1CCC(NC(=O)c2ccc(CS(=O)(=O)c3ccccc3C)o2)CC1`, for which the Potency entry was “inactive” and the cell number change was -13.7%.

`CCn1cc(C(=O)N(C)Cc2ccc(OC(F)F)cc2)c(=O)c2ccc(C)nc21`: the Potency was 18.4 µM (active) and the cell number change was 19.2%.

In the case of `COc1ccc(C2(c3ccc(OC)cc3)NC(=O)N(CC(=O)Nc3ccccc3)C2=O)cc1`, the Potency entry was “inactive” and the cell number change was 10.9%.

On to `Cc1nc([N+](=O)[O-])cn1-c1ccc(N)cc1`, for which the Potency result is “inactive” and the cell number change is -2.93%.

As to `O=C(Nc1cccc2ncccc12)c1ccc([N+](=O)[O-])o1`, the Potency is 16.4 µM (active) and the cell number change was 26.1%.

Take `Cc1ccc(C(=O)Nc2ncc([N+](=O)[O-])s2)cc1`: the Potency was 23.1 µM (active) and the cell number change is -15.4%.

With `CC(C)c1ccc(NC2CCCN(C(=O)c3ccccc3-c3ncc[nH]3)C2)cc1` (centres undefined), the Potency entry was “inactive” and the cell number change was -18.8%.

As to `Cc1cc(C)cc(OCCCCCNCCO)c1`, the Potency result was “inactive” and the cell number change came out at -17.6%.

`O=C(NC1CCCN(CCc2ccccc2)C1)C1CCCC1` (centres undefined): the Potency entry was “inactive” and the cell number change was 8.14%.

`CCOC(=O)Cc1csc(NC(=S)NC(=O)c2ccc(F)cc2)n1`: the Potency is 10.3 µM (active) and the cell number change was determined as -14.9%.

For the compound `CC(NS(=O)(=O)c1ccc(CCC(=O)NCc2cccnc2)cc1)c1ccccc1` (centres undefined), the Potency entry is “inactive” and the cell number change stood at -3.81%.

As for `CSc1ccc(S(=O)(=O)N2CCC(C(=O)NCc3ccncc3)CC2)cc1`, the Potency entry was “inactive” and the cell number change came to 19.2%.

With `Cc1ccc(C(=O)Nc2cc3c(cc2N2CCCCC2)n(C)c(=O)n3C)cc1`, the Potency result is “inactive” and the cell number change is -8.73%.

As for `CC1Sc2ccc(S(=O)(=O)N3CCC(C(=O)Nc4ccc(Cl)cc4)CC3)cc2NC1=O` (centres undefined), the Potency result is “inactive” and the cell number change is 7.08%.

For the compound `Cc1cc(CN2CCCC(N3CCc4ccccc4C3)C2)cc(C)c1O` (centres undefined), the Potency result is “inactive” and the cell number change was -2.22%.

On to `O=C(CCS(=O)(=O)c1ccc(F)cc1)Nc1nc(-c2ccncc2)cs1`, for which the Potency entry is “inactive” and the cell number change was determined as -16.7%.

In the case of `COc1cn(-c2ccccc2)nc1C(=O)NCc1ccccc1`, the Potency result is “inactive” and the cell number change is 10.4%.

In the case of `CCn1c(C)c(C(C)=O)c(SC)nc1=S`, the Potency was 23.1 µM (active) and the cell number change is -9.08%.

Turning to `CCOC(=O)Cn1nnc(-c2ccc(OCC(C)C)cc2)n1`, the Potency result is “inactive” and the cell number change is -1.1%.

As to `O=C(COc1ccccc1Cl)Nc1ccc(S(=O)(=O)N2CCOCC2)cc1`, the Potency result is “inactive” and the cell number change was -11.3%.

With `CCn1nc(NS(=O)(=O)c2ccc(F)cc2)c2cc3cccc(C)c3nc21`, the Potency result is “inactive” and the cell number change is -26.3%.

As for `Cc1ccc(C)c(NC(=O)c2cc[n+](C)cc2)c1`, the Potency result was “inactive” and the cell number change was found to be -24.7%.

Regarding `Cc1ccccc1S(=O)(=O)Cc1ccc(C(=O)NC(C)c2ccccc2)o1` (centres undefined), the Potency entry was “inactive”.

For the compound `CCOC(=O)[C@H]1[C@H]2COc3ccc(Cl)cc3[C@@H]2N2C(=O)c3ccccc3NC(=O)[C@@]12C`, the Potency result was “inactive” and the cell number change is -17%.

As for `NC(=O)c1cc(C(=O)Cc2ccc(Cl)cc2)c[nH]1`, the Potency result is “inactive” and the cell number change is 23.6%.

With `CN(Cc1ccc2c(c1)OCO2)C(=O)c1cc(-c2ccccc2)c(N2CCOCC2)s1`, the Potency entry is “inactive” and the cell number change worked out at -5.64%.

On to `COc1ccc(Cl)cc1NC(=O)CCNC(=O)OCc1ccccc1`, for which the Potency was 7.31 µM (active) and the cell number change is -13.6%.

In the case of `O=c1[nH]c(C2CCCN(S(=O)(=O)c3ccccc3)C2)nc2c1nnn2Cc1cccc(Cl)c1` (centres undefined), the Potency was 2.59 µM (active) and the cell number change was found to be 7.14%.

Take `Cc1cc(C)n(-c2ccc(C(=O)NC3CCCCC3)cc2)n1`: the Potency entry was “inactive” and the cell number change was found to be 17.4%.

For `CN(Cc1cnn(C)c1)C(=O)c1cc(COc2c(F)cccc2F)on1`, the Potency result was “inactive” and the cell number change turned out to be 16.3%.

`CCSc1nc2ccccc2n1CCC(=O)O`: the Potency entry was “inactive”.

For `CCN(CC)S(=O)(=O)c1ccc(NN=C2CCN(C(C)C)CC2)c([N+](=O)[O-])c1`, the Potency result is “inactive” and the cell number change was found to be 1.2%.

For `O=C(CCCCCNC(=O)c1ccccc1)N/N=C/c1ccco1`, the Potency entry was “inactive”.

On to `COc1ccc(S(=O)(=O)N2CCN(c3nc4ccccc4nc3-n3nc(C)cc3C)CC2)cc1`, for which the Potency entry is “inactive” and the cell number change is -0.676%.

Regarding `COc1ccccc1NC(=O)CC1C(=O)Nc2ccccc2N1C(=O)c1ccccc1` (centres undefined), the Potency entry is “inactive” and the cell number change amounted to 5.14%.

As for `COC(=O)C1=CN(c2cccc(C)c2)C=C(C(=O)OC)C1c1cc(OC)c(O)c([N+](=O)[O-])c1`, the Potency was 25.9 µM (active) and the cell number change is -3.94%.

Turning to `COc1ccc(NC(=O)Nc2ccc(OC)cc2)cc1`, the Potency entry was “inactive” and the cell number change stood at -101%.

In the case of `Cc1cnc(-c2nnc(N(C)C(=O)C3CCOC3)s2)cn1` (centres undefined), the Potency is 23.1 µM (active) and the cell number change is -7.84%.

For `Cn1cccc1/C=C(/C#N)C(N)=S`, the Potency entry was “inactive” and the cell number change was determined as 0.988%.

Regarding `O=C(CC1C(=O)NCCN1Cc1cccc(F)c1)NC1CCCCC1` (centres undefined), the Potency entry was “inactive” and the cell number change was 13.2%.

Consider `CCc1cc(Br)ccc1NC(=S)NCCc1ccccc1`, for which the Potency entry was “inactive” and the cell number change worked out at -12.4%.

For the compound `CCOC(=O)[C@@H]1[C@H]2COc3ccccc3[C@H]2N2C(=O)N(c3ccc(Cl)cc3)C(=O)[C@]12C`, the Potency result is “inactive” and the cell number change came to 10.8%.

On to `CC(C)(C)c1nc(CN2CCCCC2)cc(CN2CCCCC2)c1O`, for which the Potency was 20.6 µM (active) and the cell number change is -1.12%.
